Screen size: about 16,000 compounds; about 5,700 (36%) were called active. Inconclusive results (about 24%) are left out. This is one part of the list. Unmarked numbers belong to inactive results. The call rests on the fitted dose curve; in most records, active means well fitted curve in the direction sought with a large enough effect; inconclusive means small, poorly fitted or top-dose-only effect, or effect the other way; inactive means no such curve, though single readings can be large or run the other way.
What follows are compounds tested against Cytochrome P450 1A2 (Homo sapiens) (UniProt P05177) (assay: Cytochrome panel assay with activity outcomes). Details: recombinant CYP, pro-luciferin dealkylation, luminescence, p450-cyp1a2; series mostly up to 57.1 µM; activity, negative = inhibition: at the top concentration.
Cytochrome P450 1A2 (Homo sapiens), sequence (P05177 whole entry, looked up): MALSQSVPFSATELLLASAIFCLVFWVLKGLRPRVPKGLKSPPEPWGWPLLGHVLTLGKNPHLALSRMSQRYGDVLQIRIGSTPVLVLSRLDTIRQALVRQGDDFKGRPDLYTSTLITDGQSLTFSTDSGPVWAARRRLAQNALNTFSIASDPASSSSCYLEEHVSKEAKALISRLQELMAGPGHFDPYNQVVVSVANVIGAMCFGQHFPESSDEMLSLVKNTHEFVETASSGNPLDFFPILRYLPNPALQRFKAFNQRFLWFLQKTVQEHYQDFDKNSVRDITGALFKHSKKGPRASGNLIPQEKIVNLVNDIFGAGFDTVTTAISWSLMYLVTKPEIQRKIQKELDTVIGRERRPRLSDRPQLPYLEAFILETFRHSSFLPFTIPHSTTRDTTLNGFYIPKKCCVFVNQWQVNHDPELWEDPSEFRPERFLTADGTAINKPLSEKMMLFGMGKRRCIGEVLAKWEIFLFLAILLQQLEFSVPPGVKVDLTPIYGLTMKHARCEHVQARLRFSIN
On the % scale 0 is the no-effect control and ±100 the full control effect.

SMILES | activity, negative = inhibition | AC50
Cc1cnc(CNc2cc(-c3ccccc3Cl)ncn2)cn1 | – | 15.8 µM (active)
Cc1ccc(NC2=NC(c3ccccc3)n3c(nc(C)cc3=O)N2)c(C)c1 (stereo not drawn) | -4.75% | –
CCc1ccc(OCC(=O)Nc2ccc(-c3nc4ccccc4o3)c(O)c2)cc1 | 8.68% | –
CCOC(=O)CN(C(=O)CCC(=O)Nc1cc(C)on1)C(C(=O)NC1CCCC1)c1cccnc1 (stereo not drawn) | -2.53% | –
CCOC(=O)Cc1csc(NC(=O)c2sc3nc4ccc(CC)cc4cc3c2N)n1 | -23.8% | –
CC(=O)c1sc(NC(=O)C(C)C)nc1C | – | 10 µM (active)
COC(=O)N1CCC2(CCCN(Cc3ccccc3)C2)CC1 | -12.4% | –
CCC1(C)Nc2ccccc2C(=O)N1O (stereo not drawn) | -28.5% | –
Cc1ccc(C(=O)Nc2cc3c(oc2=O)CCCC3=O)cc1 | – | 14.1 µM (active)
O=C1[C@@H]2[C@H]3[C@H](O)[C@H](O)C/C(=N/OCc4ccccc4)[C@H]3CC[C@H]2C(=O)N1c1ccc(F)cc1F | -0.404% [at 11.4 µM] | –
O=C(Cc1ccc(Cl)cc1)N1CCN(C(=O)c2ccco2)CC1 | -13.2% | –
O=C(O)C1CCN(c2ncnc3ccc(-c4ccccc4C(F)(F)F)cc23)CC1 | -19.1% | –
Cc1ccc(NC(=O)/C(=C/c2cccc([N+](=O)[O-])c2)NC(=O)C2CCCCC2)c(C)c1 | 10.1% | –
CC(C)(C)NC(=O)C(c1ccccn1)N(C(=O)C1CSC(=O)C1)c1ccc(F)cc1 (stereo not drawn) | 2.02% | –
CCOc1ncccc1C(=O)OCC(=O)Nc1cc(C)ccc1C | – | 10 µM (active)
CC(C)(C)c1ccc(C(=O)c2c[nH]c(C(=O)NCCCn3ccnc3)c2)cc1 | – | 5.62 µM (active)
CCCCCCCNS(=O)(=O)c1cccc2c(Cl)cccc12 | – | 6.31 µM (active)
COc1cccc(-c2nnc3sc(-c4ccc(C)cc4)nn23)c1 | – | 7.08 µM (active)
Nc1nc(Cl)nc2c1ncn2[C@@H]1O[C@@H](CO)[C@@H](O)[C@H]1O | -12.9% | –
c1cncc(-c2cc(-n3ccnc3)ncn2)c1 | – | 0.1 µM (active)
CCCCNCCOCCOc1ccc(C)cc1[N+](=O)[O-] | – | 0.794 µM (active)
CCOc1c2ccc(C(=O)NCc3ccco3)cc2nn1CC | – | 2.51 µM (active)
CCOc1ccc2c(c1)nc(SCC(=O)c1ccc(Br)s1)n2C | – | 2.24 µM (active)
S=c1nc[nH]c2c1ncn2Cc1ccco1 | -16.3% [at 11.4 µM] | –
COC(=O)c1ccccc1N/C=C1\CCc2c(c(C)nn2-c2ccccn2)C1=O | – | 6.31 µM (active)
Cc1c(NC(=O)CSc2nnc3c4ccccc4n(CCc4ccccc4)c3n2)c(=O)n(-c2ccccc2)n1C | -27.3% | –
O=C(N/N=C/c1ccc(Br)s1)c1ccccc1[N+](=O)[O-] | – | 14.1 µM (active)
Cc1nonc1NC(=O)N1CCCC1 | -14.6% | –
